POLB inh = blocks human DNA polymerase beta activity | 1.3% of 340,000 active | Potency, µM (series often up to 114 µM), actives largely listed as inhibitors | Pol beta primer extension/strand displacement, fluorescence kinetic | P06746
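Preincubation: enzyme (10 nM) with compound, 15 min, RT. Reaction: substrate added to 50 nM final. Reads: 0 and 10 min. Analysis: normalized, Hill fit.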
POLI inh = blocks human DNA polymerase iota activity; Pol iota fluorescent replication assay, 10 min; Q9UNA4; Potency, µM (titrated, usually from 115 µM), most hits filed as inhibitors; 1% of 390,000 active
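Fluorescent replication assay read twice, at 0 min and 10 min after adding 50 nM (final) substrate. Enzyme (10 nM) and compounds were first incubated 15 min at room temperature; enzyme-free buffer wells were negative controls.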
FEN1 inh = blocks human flap endonuclease 1; AID 588795; Potency, µM (titrated, usually from 114 µM), usual class: inhibitors; 0.35% of 390,000 active; P39748; Recombinant FEN1 flap cleavage, fluorescence, 15 min; also: nearly all actives have a fitted effect of over 65% in size
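Steps: FEN1 (10 nM) dispensed; compound added by pin tool; 15 min at room temperature; substrate added to 50 nM final; reads at 0 min and 15 min; data normalized and fitted (four-parameter Hill).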
POLK inh = inhibitors of human DNA polymerase kappa; Potency, µM (titrated, usually from 107 µM), usual class: inhibitors; Q9UBT6; AID 588579; 0.53% of 400,000 active; purified Pol kappa, fluorescent DNA synthesis assay, 10 min
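Readout: fluorescence, taken kinetically at 0 and 10 min. Conditions: 10 nM Pol kappa, 15 min RT compound preincubation, 50 nM substrate final. Controls: enzyme-free buffer wells.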
POLH inh = blocks human DNA polymerase eta activity; Q9Y253; recombinant Pol eta, fluorescent DNA replication assay; Potency, µM (top dose mostly 114 µM), hits mostly inhibitors; 1.2% of 390,000 active; AID 588591
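Fluorescent replication assay: 50 nM final substrate added after a 15 min room-temperature compound preincubation with 10 nM enzyme. Signal taken at 0 min and again at 10 min.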
TDP1 inh = TDP1 (human) enzyme inhibition. AID 485290. 0.28% of 350,000 active. Q9NUW8. Potency, µM (titrated, usually from 130 µM), actives largely listed as inhibitors. recombinant TDP1, AlphaScreen DNA substrate cleavage; also: nearly all actives have a fitted effect of over 40% in size
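Signal: AlphaScreen proximity between streptavidin donor and anti-FITC acceptor beads on intact substrate. Reaction: Tdp1 1 nM, substrate 15 nM final, 5 min RT after 15 min compound preincubation.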
Numbers stand for hits; – = inactive; ? = inconclusive; · = no result given; [ ] = remark or other dose. An excerpt weighted towards active compounds, which were near 2.4% of everything screened. Calls follow the shape of the dose curve; as a rule, active = well fitted curve in the direction sought with a large enough effect; inconclusive = small, poorly fitted or top-dose-only effect, or another doubt; inactive = no such curve, though single readings can be large; an effect the other way counts as inactive or inconclusive.

SMILES	POLB inh	POLI inh	FEN1 inh	POLK inh	POLH inh	TDP1 inh
O=C(CSc1nc2nc(-c3cccs3)cc(C(F)(F)F)c2c(=O)[nH]1)C(F)(F)F	79µM	–	–	–	–	·
O=C(c1cc(-c2ccco2)nn1-c1cccc(Cl)c1)N1CCCCC1	?	?	–	?	17.8µM	–
c1ccc(C(c2ccccc2)N2CC[C@@]3(CCCNC3)C2)cc1	·	·	·	–	·	·
O=C(OCc1ccc([N+](=O)[O-])cc1)C1CC(=O)N(CCc2ccccc2)C1 (configuration not stated)	·	–	–	–	–	–
N#C/C(=C\c1ccc(OCc2ccccc2)cc1)C(=O)Nc1ccc(C(=O)O)cc1	–	?	–	–	–	45µM
O=C(OCc1cc(=O)n2nc(-c3cccs3)sc2n1)c1cccc(F)c1	18µM	?	–	–	?	–
Cc1ccccc1-c1nccc(-n2ccnc2)n1	·	·	·	–	·	·
CSc1ccc(CCNC(=O)Cn2ncc3c(=O)oc4ccc(C)cc4c32)cc1	–	–	–	–	–	–
Cc1ccc(CNc2ncnc3ccc(-c4ccc5c(c4)OCO5)cc23)o1	·	·	·	·	·	–
O=C(O)c1ccccc1-c1ccc(/C=C2\SC(=O)N(c3ccccc3)C2=O)o1	?	?	–	–	?	·
O=C(N/N=C/c1ccco1)c1ccc(N2CCCC2=O)cc1	?	?	–	–	?	·
CC1C/C(=C/c2ccco2)C(=O)/C(=C/c2ccco2)C1 (configuration not stated)	3.5µM	·	·	·	·	–
Cc1ccc(OCC(=O)Nc2ccc3c(c2)C(=O)NC3=O)cc1	32µM	–	–	–	–	?
N#Cc1sc2nc(-c3ccccc3)cc(-c3ccco3)c2c1N	39.8µM	0.794µM	?	50.1µM	8.91µM	–
Cc1cc(C)c(S(=O)(=O)N(CC(=O)NCc2cccnc2)C2CCCCC2)c(C)c1	–	89.1µM	–	–	–	–
Oc1ccc(N=Nc2c(O)ccc3ccccc23)cc1	–	–	–	–	–	–
CC(=O)C1=C(C)N=c2s/c(=C/c3ccc4c(c3)OCO4)c(=O)n2C1c1ccc(N(C)C)cc1 (configuration not stated)	·	?	–	–	?	·
C=C(C)C(=O)OCCOCC	·	·	·	–[12 µM]	·	–
Cc1cc(N=NC(=O)c2ccccc2)ccc1O	–	?	–	–	–	–
Cc1ccc(-c2nnc(-c3cccc4ccccc34)o2)cc1	·	–	–	–	–	·
Cc1ccc(C(=O)Nc2ccc(C(=O)N/N=C/c3cccnc3)cc2)cc1	?	79.4µM	–	–	–	?
O=C(O)CCc1ccc(-c2ccc(Cl)cc2)n1CC(=O)O	?	?	–	–	50µM	–
Cc1ccnc2ccc([N+](=O)[O-])cc12	·	–	–	–	·	·
O=C(c1cccc(F)c1)N1CCC2(CC1)CCN(c1cccc(-c3ccccc3)c1)CC2	·	·	·	–	·	·
CC[C@H](C)C(=O)O[C@H]1CCC=C2C=C[C@H](C)[C@H](CC[C@@H]3C[C@H](O)CC(=O)O3)C21 (some centres not stated)	–	–	·	·	–	–
SMILES	POLB inh	POLI inh	FEN1 inh	POLK inh	POLH inh	TDP1 inh
N#CCCN(Cc1ccccc1)C(=O)c1cccs1	0.16µM	–	–	–	–	–
Cc1ccc(NCC(O)Cn2cnc3c2c(=O)n(C)c(=O)n3C)cc1 (configuration not stated)	13µM	–	–	–	–	–
COc1ccc(Cl)cc1NC(=O)NN1CCN(C)CC1	?	–	–	–	–	14.1µM
Cc1ccc(-c2ccc(CCC(=O)O)n2-c2ccc(C)c(Cl)c2)cc1	?	–	–	–	–	·
O=C(CSc1nc2scc(-c3cccs3)c2c(=O)n1CCc1ccccc1)N1CCCC1	·	–	–	–	–	·
O=C1OCCC1Sc1nc2ccccc2c(=O)n1Cc1ccc(F)cc1 (configuration not stated)	25µM	?	–	–	?	–
CN(c1ccc(C(=O)NCCSCc2ccco2)cc1)S(C)(=O)=O	1µM	–	–	–	–	–
COc1cccc(NC(=O)CN2C(=O)NC3(CCCC3)C2=O)c1	–	–	–	–	–	–
OC(CBr)C[n+]1cc(Br)cc2ccccc21 (configuration not stated)	·	–	–	–	·	·
Cc1cccc(C(=O)Nc2ccc(C(=O)N/N=C/c3cccnc3)cc2)c1	–	–	–	–	–	–
COc1ccc2nc(N=Nc3ccc(O)c4ccccc34)sc2c1	44.7µM	–	–	–	?	–
CCCNC(=O)c1ccc(-c2nc3ccccc3s2)s1	16µM	?	–	–	?	–
Cc1cnccc1/C=C/c1ccc(N)cc1	·	–	–	–	·	·
O=C(O)c1ccc(Cl)c(S(=O)(=O)N2CCCC2)c1	?	–	–	–	–	50µM
Cc1ccc(C)c(S(=O)(=O)Nc2cc(SCC(=O)O)c(O)c3ccccc23)c1	79.4µM	8.91µM	56.2µM	–	22.4µM	–
O=C(NCc1ccco1)c1cc2c(s1)CCCCC2	28µM	?	–	–	–	–
CCOc1ccc(NC(=O)Nc2ccc3c(c2)CCC3)cc1	25.1µM	–	–	–	–	·
O=S(=O)(c1cccc(F)c1)N1CCN(S(=O)(=O)c2ccc3c(c2)OCCO3)CC1	·	·	·	·	·	–
Cc1ccc(NC(=O)c2c3c(nc4ccccc24)CCC3)cc1	–	–	–	–	–	–
CCOC(=O)c1sc(=S)n(-c2ccc(OC)cc2)c1C	–	–	–	–	–	·
COc1ccc(N=C2NC(=O)/C(=C/c3ccc(O)c(OC)c3)S2)cc1	39.8µM	?	?	–	?	–
Cc1ccc(NC(=O)Nc2ccc3c(c2)CCC3)cc1	?	–	–	–	–	–
Cc1cc(NS(=O)(=O)c2ccc(NC(=O)C(F)(F)F)cc2)nc(C)n1	56.2µM	–	–	–	–	·
COc1ccc(-c2cc(C(=O)Nc3ccc(S(=O)(=O)Nc4onc(C)c4C)cc3)c3ccccc3n2)cc1OC	–	–	–	–	?	–
CCC1=NN2C(=N)/C(=C\c3cccn3-c3ccc(C)c(C)c3)C(=O)N=C2S1	?	–	–	–	?	–
CCOc1ccc(C(=O)Nc2ccc3nc(SCC(=O)N(C)c4ccccc4)sc3c2)cc1	–	?	–	–	–	–
COc1cccc(-c2n[nH]c(=S)n2Cc2ccco2)c1	?	?	–	–	35µM	·
CCCCC(=O)Nc1sc2c(c1-c1nc3ccccc3s1)CCN(C(C)=O)C2	–	·	·	·	·	–
CSC1=NC(=O)/C(=C\c2cccc3ccccc23)S1	50µM	–	–	–	–	–
Cc1cc(NC(=O)CSCC(=O)N(c2ccc(F)cc2)C(C(=O)NC2CCCCC2)c2ccc(O)c(O)c2)no1 (configuration not stated)	20µM	?	–	–	?	–

Screens as filed in PubChem.
